Compound activity (PubChem BioAssay)
Hits are enriched below; roughly 21% of the tested compounds scored in any of these assays.
Shiga toxin inh: blocks Shiga toxin action in Vero cells. 290,000 tested, 9.2% active. Vero cells, Shiga toxin protein synthesis inhibition reporter. AID 2315. inhibition, % at 38.7 µM; in the data active = inhibition mostly above about 28%, no sharp cut-off; inactive = mostly below about 43%; note: 0% is about no effect
Cycloheximide cs: counter-screen hit for Shiga toxin inhibitors, cycloheximide; cell reporter, cycloheximide protein synthesis inhibition counterscreen; max response, %; 300,000 tested, 12% active; in the data active = max response mostly above about 13%, no sharp cut-off; inactive = mostly below about 14%; note: read at 38.3 µM for the half of the compounds with a filed dose; 0% is about no effect
NS1 function inh: inhibitors of influenza NS1 protein function | Potency, µM (titrated, usually from 46.1 µM), inactives show at the highest dose activity, positive = more growth | 270,000 tested, 0.4% active | AID 2326; calls by dose curve; note: potency is the fitted concentration of half-maximal effect; actives are rising curves; nearly all actives have a fitted effect of over 50% in size
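Recovery from NS1-induced slow growth read by OD600 in budding yeast switched to galactose assay medium (pH 6.0, -URA) at 1:100 dilution. Compound 23 nl per well; the matching strain lacking NS1 serves as control.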
Pf growth 96h: P. falciparum growth inhibition at 96 hour, primary screen for plastid delayed-death inhibitors | P. falciparum luciferase reporter growth, 96 h | Potency, µM (doses to about 28.7 µM), inactives show top-dose activity change, negative = inhibition, actives largely listed as inhibitors | 320,000 tested, 6.9% active; note: potency is the fitted concentration of half-maximal effect; % is set by controls: 0 for no effect and ±100 for the full control effect
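Luminescence readout: decreased luciferase signal marks inhibited growth of reporter-expressing P. falciparum in infected red cells (2% hematocrit, 0.05% parasitemia final), exposed to compound two generations (96 h, 37 C, 5% CO2).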
Pf growth 48h: P. falciparum growth inhibition at 48 hours (one generation); P. falciparum luciferase growth in erythrocytes, 48 h; Potency, µM (series often up to 28.7 µM), for inactives: top-dose activity change, negative = inhibition, actives largely listed as inhibitors; 310,000 tested, 5.9% active; note: potency is the fitted concentration of half-maximal effect; % is set by controls: 0 for no effect and ±100 for the full control effect
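Read-out is firefly luciferase luminescence from an integrated reporter in P. falciparum, so falling signal marks reduced parasite growth. Infected erythrocytes were at 2% hematocrit and 0.1% parasitemia (final) in Albumax-supplemented RPMI 1640.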
Starred values were filed as active, the others as inactive; i = inactive; ? = inconclusive; · = not tested or not shown; [ ] = another dose, or the depositor's remark. Unless noted, calls come from the whole dose curve; as a rule, active = well fitted inhibition curve with a large enough effect; inconclusive = small, poorly fitted or top-dose-only effect, or another doubt; inactive = no such curve, though single readings can be large or run the other way.

SMILES | Shiga toxin inh | Cycloheximide cs | NS1 function inh | Pf growth 96h | Pf growth 48h
CC1Oc2ccccc2N(Cc2ccccc2Cl)C1=O (stereo unspecified) | 3 | -2 | -11% | 12µM* | ?
CCOc1ccc(N(CC(=O)N2CCCCCC2)S(=O)(=O)c2ccc(C)cc2)cc1 | 42 | 4 | -48% | ? | ?
Cc1onc(-c2c(Cl)cccc2Cl)c1C(=O)Nc1nccs1 | -12 | -7 | -16% | 23% | -21%
COc1ccc(C(CNC(=O)C(=O)NC2CCCC2)N2CCN(C)CC2)cc1 (stereo unspecified) | · | · | · | -1% | 11%
COc1ccc(CNc2nc3ccccc3n2CCN2CCCCC2)c(OC)c1 | 24 | 10 | -10% | 13% | ?
CC(C)(C)OC(=O)N1CCC(CC2CC(c3ccccc3)=NO2)(C(=O)NCc2ccccc2)CC1 (stereo unspecified) | · | · | · | ? | 0.26µM*
Cc1cc(NC(=O)CSc2ccc3nnc(-c4ccc(Cl)cc4)n3n2)no1 | -12 | -5 | -8% | 20% | ·
Cc1ccc2cc(C#N)c(N3CCCC3)nc2c1C | -5 | 7 | -5% | 112% | -4%
CS(=O)(=O)N1CCN(C(=O)COc2ccc3ccccc3c2)CC1 | 7 | -3 | 3% | 17% | 2.1µM*
CC(C)(C)OC(=O)N1CCOCCOCCN(C(=O)OC(C)(C)C)CCOCCOCC1 | 2 | 8 | -3% | · | ?
Cc1ccc(NC(=O)c2ccc3c(c2)C(=O)N(c2cc(C)ccc2C)C3=O)nc1 | 68* | 29* | -9% | 7% | 42%
COc1c(O)c(=O)n2c3ccccc3c3ccnc1c32 | · | · | · | ? | 10µM*
CS(=O)(=O)N1CCN(C(=O)C(Sc2ccccc2)c2ccccc2)CC1 (stereo unspecified) | -17 | -2 | -20% | · | 3%
CSc1ccc(NC(=O)NCCCN2CCC(Cc3ccccc3)CC2)cc1 | -5 | -3 | -1% | ? | 8.3µM*
COc1ccc(C(=O)N[C@H](C(=O)Nc2nc3ccccc3[nH]2)C(C)C)cc1 | 76* | 37* | · | 66% | 78%
O=C(CSc1n[nH]c(-c2ccccc2)n1)Nc1ncc(Br)cc1Br | -22 | -1 | -10% | 2.9µM* | 7%
FC(F)(F)c1nc2ccccc2nc1N/N=C\c1ccccc1 | 94* | 19* | -8% | 16% | 10%
CC(=O)Nc1cccc(/C(C)=N/Nc2nc3ccccc3s2)c1 | 113* | 39* | -10% | 33% | 409%
CCOC(=O)c1cc(NC(=O)CC(C)(C)CC(=O)O)ccc1N1CCCCC1 | 13 | -3 | 1% | ? | -11%
Cc1c(Cc2ccccc2)c(=O)oc2cc(OC(C)C(=O)NCC3CCC(C(=O)O)CC3)c(Cl)cc12 (stereo unspecified) | -7 | -1 | 16% | 10µM* | -15%
O=C(O)c1cc2c(cn1)[nH]c1ccccc12 | 23 | 5 | 2% | 3% | 4%
O=C(COC(=O)c1cccs1)Nc1nc(-c2ccccc2)cs1 | 22 | 1 | 5% | 45% | 26%
COc1ccc(N(CC(=O)NCCc2ccc(C)cc2)S(=O)(=O)c2c(C)noc2C)cc1 | -1 | -3 | -3% | 19% | -5%
CC(C)=CCOc1ccc2c(C)c(CC(=O)N3C[C@H]4C[C@@H](C3)c3cccc(=O)n3C4)c(=O)oc2c1C | -1 | 1 | 17% | 9.3µM* | ?
C/C(=N\NC(=O)C(N)=O)c1ccc(NC(=O)c2cccs2)cc1 | 69* | 33* | -10% | 152% | 63%
SMILES | Shiga toxin inh | Cycloheximide cs | NS1 function inh | Pf growth 96h | Pf growth 48h
CCOC(=O)c1c(S(=O)(=O)NCC(=O)NCc2ccccc2Cl)c(C)n(C)c1C | -6 | 0 | -7% | 8% | 23%
C=CCn1c(C)cc(C(=O)Cn2ncc(Cl)c(Cl)c2=O)c1C | 73* | 42* | 4% | 9% | 3%
O=C(CSc1nc2ncc(Cl)cc2[nH]1)c1c[nH]c2ccccc12 | 6 | 8 | 2% | 1.9µM* | 10µM*
O=C(O)CSCC(=O)NCc1c(Cl)cccc1Oc1ccccc1 | -12 | -3 | -1% | 21% | 6%
COc1ccc(C(=O)c2c(C)oc3ccc(O)cc23)cc1 | 32* | 29* | -36% | 16% | 38%
Cc1ccc(NC(=O)CCNC(=O)Cn2ccc3ccccc3c2=O)cc1F | 18 | -2 | 13% | -5% | 3%
COc1ccc(C(=O)Nc2ccc(C(=O)N3CCCCC3)cc2)cc1OC | 33 | 11 | -8% | 17% | 30%
CCOC(=O)c1sc(NC(=O)CSc2nnnn2-c2ccccc2)c(C(=O)OCC)c1C | 0 | -1 | -19% | -12% | -5%
Cc1ccccc1NC(=O)c1ccc2c(c1)N(C)CCS2 | 32* | 28* | -8% | 13µM* | 39%
O=C(NCc1cccnc1)c1ccc(CN2CCc3ccccc3C2)cc1 | -5 | 2 | 4% | 25% | -8%
CCNC(=O)COC(=O)c1ccc(-c2nc3ccccc3s2)s1 | 99* | 34* | · | 179% | 236%
C/C(=N\NC(=O)c1ccco1)c1ccc(NC(=O)c2cccs2)cc1 | 130* | 64* | -9% | 98% | 133%
O=C(C1CCN(S(=O)(=O)c2cccs2)CC1)N1CCN(c2ccccc2O)CC1 | · | · | · | 7.4µM* | ?
CN(Cc1ccco1)S(=O)(=O)c1ccc2c(c1)CCN2C(=O)CCC(=O)O | -17 | -4 | 5% | 13µM* | -16%
Cc1ccccc1NC(=O)C1Cc2ccccc2CN1C(=O)OCc1ccccc1 (stereo unspecified) | 12 | -3 | -13% | 13µM* | -23%
O=C(Nc1ccc2c(c1)OCCO2)C1CCCN1C(=O)Nc1ccc(F)cc1 (stereo unspecified) | 32 | 12* | 4% | 46% | 38%
COC(=O)c1ccc(NN=Nc2ccc(C)cc2)cc1 | 47* | 59* | -4% | 3% | -31%
CCN(CCCNC(=O)CNC(=O)c1nn(-c2ccc(OC)cc2)c(=O)c2ccccc12)c1cccc(C)c1 | -1 | 7 | 2% | ? | ?
CCOc1ccc(-c2nc(S(=O)(=O)c3ccccc3)c(N3CCC(C(N)=O)CC3)o2)cc1 | -5 | -1 | -3% | 15µM* | ?
O=C(Nc1nc2ccccc2s1)c1cc(-c2ccccc2)nn1-c1ccccc1 | 24* | 26* | ? | ? | 32%
CCc1cc(CNC(=O)C2CCC(=O)N(CCc3cccc(F)c3)C2)on1 (stereo unspecified) | 10 | -3 | 2% | 13µM* | 3%
O=Nc1ccc(O)c2ncccc12 | 44* | 56* | 4% | 3.3µM* | 1.5µM*
O=C(CNC(=O)c1nc[nH]c1C(=O)N1CCN(c2ccccc2)CC1)OCc1ccccc1 | -4 | -1 | -3% | 10% | 39%
c1ccc2c(c1)SCc1nnc(-c3ccncc3)n1-2 | -14 | -2 | 2% | 0% | 7%
Cc1ccc(NC(=O)CCn2c(=S)oc3ccccc32)cc1 | -10 | -3 | · | ? | -16%
SMILES | Shiga toxin inh | Cycloheximide cs | NS1 function inh | Pf growth 96h | Pf growth 48h
CC(=O)c1c(C)[nH]c(C(=O)N2c3ccccc3CC2C)c1C (stereo unspecified) | -10 | -5 | -12% | -12% | ·
COc1ccc(NC(=O)c2ccc(CN3CCN(c4ccccc4)CC3)cc2)cc1 | 3 | 4 | -15% | ? | ?
Oc1ccc(/C=N/Nc2nccnc2Cl)cc1 | 75 | 21* | -1% | 1% | ·
CN(C)C(Cc1ccccc1)C(=O)c1cccs1 (stereo unspecified) | 39 | 13* | · | 12% | 7%
O=S(=O)(Cc1ccccc1)C1CCCCC1O (stereo unspecified) | 3 | 2 | 0% | 26% | -7%
Cc1ccc(C2=NC3(CCCC3)NC2=S)cc1 | 91 | 22* | -1% | -9% | 29%
Cc1cc2cc(C)c(SCC(=O)NCc3ccco3)nc2cc1C | -8 | -2 | -7% | 9% | ?
COc1ccc(C(CNC(=O)c2ccc(-c3cccc(C(F)(F)F)c3)o2)N2CCOCC2)cc1 (stereo unspecified) | · | · | · | 1.5µM* | 6.6µM*
